High-throughput results: PubChem BioAssay, National Center for Advancing Translational Sciences (NCATS)
FBPA Giardia inh: Giardia lamblia aldolase inhibition | Potency, µM (series often up to 59.6 µM), inactives show at the highest dose activity, negative = inhibition, most hits filed as inhibitors | 290,000 compounds, 0.71% hits | A8B2U2 | purified Giardia FBPA; also: potency is read from the fitted curve at half-maximal effect; % is scaled to controls: 0 for no effect and ±100 for the full control effect; nearly all actives have a fitted effect of over 55% in size
Target sequence (A8B2U2 whole entry, looked up): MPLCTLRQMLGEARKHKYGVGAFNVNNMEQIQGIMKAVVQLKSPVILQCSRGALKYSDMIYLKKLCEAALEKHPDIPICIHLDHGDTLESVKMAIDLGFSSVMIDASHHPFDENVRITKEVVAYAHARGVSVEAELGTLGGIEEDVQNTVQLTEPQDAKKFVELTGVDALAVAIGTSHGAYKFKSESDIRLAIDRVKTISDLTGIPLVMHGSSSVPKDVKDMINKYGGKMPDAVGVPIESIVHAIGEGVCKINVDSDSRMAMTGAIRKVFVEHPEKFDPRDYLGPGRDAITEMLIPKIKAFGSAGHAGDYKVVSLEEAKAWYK
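Giardia FBPA (40 nM reagent) was preincubated 10 min at RT with compound (up to 57.5 uM final), then substrate plus GAPDH/TPI/NAD/arsenate coupling system with diaphorase/resazurin was added; resorufin fluorescence (525/598 nm) was read after 20 min.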
Shiga toxin inh: inhibitors of Shiga toxin in Vero cells | Vero cells, Shiga toxin protein synthesis inhibition reporter | inhibition, % at 38.7 µM | 290,000 compounds, 9.2% hits | AID 2315; in the data active = inhibition mostly above about 28%, no sharp cut-off; inactive = mostly below about 43%; also: 0% is about no effect
Cycloheximide cs: affects cycloheximide protein synthesis inhibition readout, counter-screen; cell reporter, cycloheximide protein synthesis inhibition counterscreen; max response, %; 300,000 compounds, 12% hits; AID 2314; in the data active = max response mostly above about 13%, no sharp cut-off; inactive = mostly below about 14%; also: read at 38.3 µM for the half of the compounds with a filed dose; 0% is about no effect
Tb PYK inh: blocks Trypanosoma brucei pyruvate kinase | Potency, µM (highest dose often 76.8 µM), without a hit: top-dose activity, negative = inhibition, most hits filed as inhibitors | AID 624173 | Q57TT1 | 410,000 compounds, 0.12% hits | TbPYK enzyme, Kinase-Glo Plus ATP luminescence, 45 min; also: potency is read from the fitted curve at half-maximal effect; % is scaled to controls: 0 for no effect and ±100 for the full control effect; nearly all actives have a fitted effect of over 50% in size
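Assay buffer: 50 mM TEA pH 7.2, 100 mM KCl, 10 mM MgCl2, 0.05% BSA, 0.01% Tween-20. Pyruvate kinase from T. brucei plus substrate met compound, then ADP (130 uM final). Luminescence was read post 45 min RT.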
LmPK inh: LmPK (Leishmania mexicana) enzyme inhibition; purified LmPK, Kinase-Glo ATP luminescence, 1 h; 290,000 compounds, 0.37% hits; Potency, µM (titrated, usually from 57.5 µM), for inactives: at the highest dose activity change, negative = inhibition, usual class: inhibitors; Q27686; also: potency is read from the fitted curve at half-maximal effect; % is scaled to controls: 0 for no effect and ±100 for the full control effect
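Purified LmPK (0.1 nM) with 0.5 mM PEP and 0.1 mM ADP in imidazole buffer pH 7.2 with MgCl2/KCl, 1 h at room temperature. ATP formed was read by luciferase luminescence and normalized to no-enzyme and uninhibited controls.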
RE007 growth inh: less growth of the S. pombe RE007 Vpr strain. Potency, µM (top dose mostly 92.2 µM), inactives show top-dose activity change, negative = less growth, actives largely listed as inhibitors. 360,000 compounds, 0.21% hits. S. pombe RE007 Vpr strain, BacTiter-Glo ATP luminescence, 24 h; active = well fitted falling curve with a large enough effect; inconclusive = small, poorly fitted or top-dose-only effect; inactive = no such curve, though single readings can be large or run the other way; also: potency is read from the fitted curve at half-maximal effect; % is scaled to controls: 0 for no effect and ±100 for the full control effect; nearly all actives have a fitted effect of over 50% in size
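Fission yeast strain RE007, carrying one chromosomally integrated HIV-1 vpr copy, was seeded at OD 0.01 in PMG+AL medium with 23 nL pinned compound. After 24 h at 30 °C and 99% humidity, viability was read by BacTiter-Glo luminescence.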
An asterisk follows results filed as active; i = inactive; ? = inconclusive; . = not tested or not shown; + = active, no number; [ ] = dose if it differs, or a comment. Only a selection was taken, and hits are over-represented in it overall. Unless noted, calls follow the shape of the dose curve; as a rule, active = well fitted curve in the direction sought with a large enough effect; inconclusive = small, poorly fitted or top-dose-only effect, or another doubt; inactive = no such curve, though single readings can be large; an effect the other way counts as inactive or inconclusive.

SMILES | FBPA Giardia inh | Shiga toxin inh | Cycloheximide cs | Tb PYK inh | LmPK inh | RE007 growth inh
CC(C)C(=O)N1CCc2cc(-c3csc(N)n3)ccc21 | -10% | 37 | 22* | -21% | 3% | -3%
CC(=O)COc1ccc2c(C)c(C)c(=O)oc2c1 | 1% | 79* | 52* | -10% | -2% | -14%
CCS(=O)(=O)c1cc([N+](=O)[O-])c(Sc2ccccc2NC(C)=O)s1 | -9% | 33 | 14* | -33% | 7% | 8%
COc1cc(N2C(=O)C=CC2=O)ccc1N1C(=O)C=CC1=O | . | . | . | 4.5µM* | . | -11%
CCOCC(=O)Nc1c(C(=O)Nc2ccccc2OC)oc2ccccc12 | 1% | 25 | 10 | -5% | 5% | -23%
CC1(C)CC(NC(=O)C2CCC(=O)N(Cc3ccccc3F)C2)CC(C)(C)C1 (configuration not stated) | 7% | 58* | 26* | -10% | 1% | ?
Cn1cccc1C(=O)N1CCC2(CCCN(Cc3ccc(C#N)cc3)C2)CC1 | -4% | . | . | 0% | . | .
Cc1cc(C(=O)CSc2nnc(-c3ccncc3)n2-c2ccccc2)c(C)n1C | -18% | -14 | -1 | -11% | -3% | -6%
O=C(c1ccc(Cl)cc1)c1c[nH]c(C(=O)NNc2ccccc2)c1 | 0% | -20 | -7 | 0% | 0% | 149%
CCCn1nnc(NC(=S)NC(=O)c2ccccc2OC)n1 | . | . | . | 0% | . | -19%
O=C(O)C1CCCCC1C(=O)Nc1ccc2c(c1)OCO2 (configuration not stated) | 5% | -9 | -1 | -4% | 3% | -21%
COc1ccc(CCNC(=O)CCc2c(C)c3cc4c(C)coc4cc3oc2=O)cc1 | . | . | . | 2% | . | .
O=C(Cn1cc(S(=O)(=O)N2CCN(c3ccccc3F)CC2)c2ccccc2c1=O)Nc1cccc(C(F)(F)F)c1 | . | . | . | 1% | . | .
Cc1c(C)c2cc(Cl)c(OCC(=O)Nc3ccccn3)cc2oc1=O | . | . | . | -5% | . | -8%
Cn1c(CN2CCCC2)nc2cc(NC(=O)c3ccco3)ccc21 | -9% | 57 | 33* | -2% | -4% | -11%
NS(=O)(=O)c1cc(C(=O)OCC(=O)c2ccc3c(c2)OCCO3)ccc1Cl | -1% | 59* | 40* | 9% | 0% | -6%
CCCCN1CCc2c([nH]c3c(C)cccc23)C1=O | -23% | 69* | 42* | -26% | 0% | -14%
O=C(O)CCC(CP(=O)(O)O)C(=O)O (configuration not stated) | 8% | -6 | -4 | . | . | .
Cc1ccc(N2C(=O)C3C4C=CC(CNC(=S)N5CCN(c6cccc(C)c6)C(C)C5)(O4)C3C2=O)cc1 (configuration not stated) | 2% | 2 | -1 | -15% | -2% | 2µM*
Cc1cccc(OCC(=O)NC(=S)N2CCCc3ccccc32)c1 | . | i | 35* | -29% | -1% | 0%
CCC1CCCCN1C(=O)CSc1nnc(-c2cccs2)o1 (configuration not stated) | 2% | 89* | 29* | -11% | -1% | 15%
COC(=O)c1sccc1S(=O)(=O)N(CC(=O)Nc1cccc(C)c1C)c1ccc(C)c(C)c1 | . | . | . | 3% | . | .
COCCNc1nc(-c2ccccc2Cl)nc2ccccc12 | 0% | . | . | . | . | .
CCOc1cccc2cc(-c3cn4cc(C)ccc4n3)c(=O)oc12 | 3% | 36* | 14 | 4% | 0% | 30%
Cc1ccc(OCC(=O)N2CCCc3ccccc32)cc1 | 3% | 33* | 19 | 4% | -1% | -18%
SMILES | FBPA Giardia inh | Shiga toxin inh | Cycloheximide cs | Tb PYK inh | LmPK inh | RE007 growth inh
COc1cc(-c2ccccc2)nc(N)n1 | 4% | 77* | 87* | 3% | -9% | -11%
O=C(c1cnccn1)N1CCC2(CCCN(c3ccc(-c4ccccc4)cc3)C2)CC1 | -13% | . | . | -8% | . | .
O=C(/C=C\c1ccco1)NC(=S)Nc1ccccc1O | ? | 64* | 34* | -6% | 11% | -7%
Cc1cc(NC(=O)c2ccc3c(c2)OCO3)ccc1NC(=O)c1ccco1 | -20% | 48 | 14* | -9% | 14µM* | -16%
O=[N+]([O-])c1cc(/C=N/O)ccc1N1CCCC1 | -4% | -3 | 13 | -4% | 0% | -4%
Cc1cccc(-n2nnc(-c3nc(-c4cccs4)no3)c2N)c1C | . | . | . | -2% | . | .
CCCCOc1ccc(-c2nnn(CC(=O)NCc3ccco3)n2)cc1 | 12% | 69* | 31* | 2% | 0% | -6%
CCOc1ccc(NC(=O)Cn2c(=O)c(CNc3ccc(CC)cc3)cc3cc4c(cc32)OCO4)cc1 | . | . | . | 0% | . | .
COc1nc(-c2ccccc2)cc(-c2ccc(OC)c(OC)c2)n1 | -7% | 56* | 21 | 8% | -7% | -19%
COc1ccc([C@@H]2[C@@H]3C(=O)N(C(C)(C)C)C(=O)[C@@H]3[C@]3(C)C(=O)N(c4ccc(C(F)(F)F)cc4)C(=O)N23)cc1 | -13% | 24* | 21* | -3% | -1% | 4%
O=C(CCSCCc1ccccn1)Nc1ccc(Cl)cn1 | -7% | -11 | 5 | -2% | 3% | -6%
O=C(Cc1ccccc1)NCc1ccc2c(c1)OCO2 | 4% | 118* | 59* | 4% | -18% | -8%
O=C(c1ccco1)N1CCN(c2ncnc3c2oc2ccccc23)CC1 | 2% | 63* | 41* | -3% | -1% | -25%
COc1c(O)cc2c(c1O)C(=O)CC(c1ccccc1)O2 (configuration not stated) | 15% | 71* | 44* | . | -3% | .
CC(=O)N1CCc2cc(S(=O)(=O)NC(Cc3ccccc3)C(=O)NCc3ccccc3)ccc21 (configuration not stated) | . | . | . | 2% | . | .
O=C(CSc1ccc(-c2cccs2)nn1)c1cccs1 | -16% | 104* | 46* | 3% | 7% | ?
CCCCc1cc2c(cn1)=C(OC(=O)c1cccs1)C(C)(OC(=O)CC)C(=O)C=2 (configuration not stated) | -2%[12.9 µM] | . | . | . | 3%[11.5 µM] | .
Cc1cccc(-c2noc(CN(C(C)C)S(=O)(=O)c3ccc(Br)cc3)n2)c1 | . | . | . | 2% | . | .
Cc1ccc(C(=O)/C=C/c2cc(C#N)n(C)c2C)cc1 | -11% | 80* | 35* | 3% | 10% | -30%
CCOc1ccc(-c2cn3ccccc3n2)cc1[N+](=O)[O-] | 1% | 67* | 38* | -13% | -8% | ?
COc1cccc(CNC(=O)CCC2CCCN(C(=O)c3cc(C)on3)C2)c1 (configuration not stated) | 3% | 14 | -1 | -1% | -3% | -3%
C[C@@H](C(=O)O)c1cccc(C(=O)c2ccccc2)c1 | 10%[21.7 µM] | . | . | -4% | . | .
O=C(Nc1ccccc1)Nc1ccc(Br)c(Cl)c1 | -1% | 72* | 42* | 5% | 1% | 0%
O=C(O)c1ccc2c(c1)ncn2C1CCCC1 | 0% | 114* | 48* | -5% | 6%[11.5 µM] | 3%
COc1ccc(NC(=O)c2ccccc2NC(=O)C2CC=CCC2C(=O)O)cc1 (configuration not stated) | . | 88* | 41* | 36% | -8% | 5%
